Experimental data published in PubChem BioAssay AID504834 (National Center for Advancing Translational Sciences (NCATS), 2011).
Screen size: about 320,000 compounds; about 22,000 (6.9%) were called active. Inconclusive results (about 27%) are left out. The sample as a whole holds a higher share of actives than the screen did. Values without a mark were called inactive. The call rests on the fitted dose curve; in most records, active means well fitted inhibition curve with a large enough effect; inconclusive means small, poorly fitted or top-dose-only effect, or another doubt; inactive means no such curve, though single readings can be large or run the other way.

Test: Primary qHTS for delayed death inhibitors of the malarial parasite plastid, 96 hour incubation
Conditions: P. falciparum luciferase reporter growth; series mostly up to 28.7 µM; activity change, negative = inhibition: at the top concentration
From the text: The goal of this screen is to discover new antimalarial compounds that act by inhibiting the development of the apicoplast in the malarial parasite Plasmodium falciparum. The biochemical processes that make this organelle essential for erythrocytic stage parasites are not well understood. However, antibiotics such as azithromycin and tetracycline, which target the apicoplast translational machinery, have a potent antimalarial effect.
We have developed a cell-based assay that measures parasite growth based on the expression of an integrated copy of a firefly luciferase reporter. To detect small molecules that cause this "delayed death" phenotype, erythrocytes infected with the luciferase-expressing parasites were incubated with compounds for either one or two generations, corresponding to 48 and 96 hours, respectively. Compounds that inhibit parasite growth in the second generation, but not the first, should be enriched in antimalarials that target the apicoplast. Growth inhibition is detected by a decrease in luciferase activity.
Assay Provider: David Fidock and Eric Ekland, Columbia University
Keywords: NIH Roadmap, MLPCN, MLI, MLSMR, qHTS, NCGC, qHTS, malaria, luciferase, viability
Four microliters of infected erythrocytes (2% hematocrit, 0.05% parasitemia final concentration) in culture medium were dispensed and the plates incubated for 96 hours at 37 C in 5% CO2. Two microliters of luciferase detection reagent was added and luminescence was detected by a ViewLux (PerkinElmer) reader.
On the % scale 0 is the no-effect control and ±100 the full control effect; potency means the concentration at half of the fitted maximal effect.

Compound	activity change, negative = inhibition [%]	Potency
Cc1ccc(-c2nc(CS(=O)CC(=O)N3CCN(c4ncccn4)CC3)c(C)o2)cc1 (configuration not stated)	-21.3	
CN1/C(=C\C(=O)c2cccnc2Cl)C(C)(C)c2ccccc21	-19.4	
O=C(COC(=O)c1ncc(Cl)c(Cl)c1Cl)NC1CCS(=O)(=O)C1 (configuration not stated)	2.18	
CCCCCN(C(=O)CCC(=O)OCC(=O)NC1CCC(C)CC1)c1c(N)n(CCCC)c(=O)[nH]c1=O (configuration not stated)		14.7 µM (active)
O=C(N/N=C/c1ccc2c(c1)OCO2)c1ccc(Cn2cc([N+](=O)[O-])cn2)o1	-6.78	
O=C(c1cccc(N2CCCC2=O)c1)N1CCOCC1		6.57 µM (active)
O=C1OCC2=C1C(c1ccccc1)CC(=O)N2c1cccc(F)c1 (configuration not stated)	41	
CCC(C)n1c(-c2cc(OC)c(OC)c(OC)c2)nc2nc3ccccc3nc21 (configuration not stated)		5.86 µM (active)
COc1ccc(C(=O)OCC(=O)NCCCc2ccccc2)cc1OC	9.81	
Cc1ccc(-c2nn(-c3ccccc3)cc2C(=O)NCCCN2CCCC2=O)cc1	-20.1	
CCCCOc1ccc(NC(=O)[C@@H]2CCCN2C(=O)C2CCN(S(=O)(=O)c3ccc(C)cc3)CC2)cc1		11.7 µM (active)
COCCNC(=O)C(c1ccc(C)cc1)N(C(=O)CCC(=O)Nc1ccccn1)c1cccc(C)c1 (configuration not stated)	7.39	
Cc1cccc(NC(=O)CCN2CC(C)CC(C)C2)c1 (configuration not stated)	30.9	
Cc1ccc(C(=O)N/C(=C\c2cn(S(=O)(=O)N(C)C)c3ccccc23)C(=O)N2CCCC2)cc1	0	
COc1ccc(CN2CCCC(C(=O)c3ccc(Cl)cc3)C2)cc1Cn1cncn1 (configuration not stated)		10.4 µM (active)
C/C(=N\NC(=S)NCc1ccccc1)c1ccc(Cl)cc1	-8.47	
Cc1cccc(N(C(=O)c2csnn2)C(C(=O)NCc2ccccc2)c2ccncc2)c1 (configuration not stated)	-0.692	
O=C(C1CC(=O)N(C2CCCC2)C1)N1CCN(c2cccc(C(F)(F)F)c2)CC1 (configuration not stated)	-14.5	
O=C(COC(=O)c1ncc(Cl)c(Cl)c1Cl)NCc1cccs1	26	
CSc1ccc(NC(=O)/C=C/C(=O)O)cc1	10.9	
CCOc1c(OC)cccc1C(=O)NCC1(c2ccccc2)CCCC1	8.63	
Cc1ccc(-c2noc(CCC(=O)Nc3ccccc3N3CCN(C)CC3)n2)cc1	-10.9	
CN(CCc1ccccn1)C(=O)c1ccc(OC2CCN(Cc3ccccn3)CC2)cc1	14.8	
CC(=O)c1ccc(NC(=O)Nc2ccc([N+](=O)[O-])cc2C)cc1		9.28 µM (active)
O=C1c2ccccc2C(=O)N1c1cccc2ccccc12	10.7	
COc1ccccc1C1CCN(C(=S)Nc2ccc(Br)cc2)CC1	22.2	

Compound	activity change, negative = inhibition [%]	Potency
CN(C)CC(O)COc1ccc(C(C)(C)c2ccc(OCC(O)CN(C)C)cc2)cc1 (configuration not stated)	53	
COC(=O)CN1C(=O)C(C)(C)Oc2ccc(C(=O)Nc3cccc(OC)c3)cc21	7.01	
O=C(NC1CC1)c1cccc(Br)c1	-3.65	
Cn1c(=O)[nH]c(=O)c2c1nc(N(CCO)Cc1ccccc1)n2Cc1ccccc1Cl	14.3	
O=C(NCc1ccccc1)C(c1ccccc1)N(C(=O)c1csnn1)c1ccc(F)cc1 (configuration not stated)	7.01	
CC(c1ccccn1)N(C)C(=O)c1ccc2nc(Cc3cccc(Cl)c3)oc2c1 (configuration not stated)	-1.98	
Cc1ccc(SCC(=O)NNC(=O)c2ccc(S(C)(=O)=O)cc2)cc1	48.6	
COc1cccc(Nc2nnc(SCC(=O)N3CC(C)OC(C)C3)s2)c1 (configuration not stated)	34.9	
CCc1cccc(NC(=O)C2CCCN(S(=O)(=O)c3ccc4[nH]c(=O)ccc4c3)C2)c1 (configuration not stated)	-7.69	
CCOc1ccc(NC(=S)N2CCC(NC(=O)c3ccccc3)CC2)cc1	14.6	
CCOC(=O)c1ccccc1NC(=O)COC(=O)CCC(=O)N1CCOCC1	-0.129	
Cc1ccc(C)c(N2CCN(C(=O)CCCn3c(=O)c4cccn4c4cccnc43)CC2)c1		13.1 µM (active)
COCCn1c(N)c(NCc2ccccc2)c(=O)[nH]c1=O	6.25	
O=C(NCc1cccnc1)C12CC3CC(CC(C3)C1)C2	18.1	
O=C(NCCc1ccc(Cl)cc1)C1CCCN1C(=O)NCc1ccccc1 (configuration not stated)	34.6	
COC(=O)N/N=C/c1c[n+]([O-])c2ccccc2[n+]1[O-]	5.91	
O=C(CN(CC1CCCO1)C(=O)CNS(=O)(=O)c1ccc(F)cc1)NCc1ccco1 (configuration not stated)	19.6	
COc1ccc2[nH]c(=O)c(C3c4cc(OC)c(OC)cc4CCN3C(=O)c3ccco3)cc2c1 (configuration not stated)	14.7	
CC(=O)c1sc(NC(=O)c2ccc(C)cc2)nc1C	102	
Cc1ccc(S(=O)(=O)N(C)CC(=O)OCC(=O)N2CC(=O)Nc3ccccc32)cc1	17.3	
COCCNC(=S)N(CCc1c(C)[nH]c2ccc(C)cc12)Cc1cccnc1		1.65 µM (active)
Cc1cc(C)nc(Nc2n[nH]c(-c3ccccc3N)n2)n1	227	
CCOc1ccccc1-c1cc(C(=O)N/N=C(\C)c2cccnc2)c2ccccc2n1	2.86	
CC(C)c1cc(CN2CCOCC2)cc(C(C)C)c1O		10.4 µM (active)
Cc1nn2c(=O)cc(COC(=O)c3ccc(NC(=O)C(C)(C)C)cc3)nc2s1	-3.18	
Cc1cccc(-c2ncc(CN3CCC(CO)(CCCc4ccccc4)CC3)cn2)c1		9.28 µM (active)

Compound	activity change, negative = inhibition [%]	Potency
CCSc1nnc(SCC(=O)NNC(=O)c2ccccc2F)s1	26.7	
COc1ccc(NS(=O)(=O)c2ccc(N3CCN(CCO)CC3)c([N+](=O)[O-])c2)cc1	-11.6	
COC(=O)CC1=NN(c2nc(C)cc(C)n2)C(=O)C1	-5.91	
CCC(C)Sc1nc(C)nc2c1c(=O)n(C)c(=O)n2C (configuration not stated)		10.4 µM (active)
CCC(=O)N1c2ccc(S(=O)(=O)CCC(=O)N3CCN(c4ccccc4)CC3)cc2CC1C (configuration not stated)	-23.9	
Cc1ccc(C(=O)NC2CCN(C(=O)Nc3ccccc3Cl)CC2)cc1	31.5	
COc1ccc(Nc2ncnc3sc(-c4ccccc4)cc23)c(OC)c1	0	
CCCc1cc(C(=O)Nc2ccc(Cl)cn2)cs1	-17.8	
CCC(=O)N(CCc1ccccc1)Cc1cc2cc(C)ccc2[nH]c1=O	39.5	
Cc1cccc(NC(=O)C(C)N2C(=O)C3C4CC(C(Br)C4Br)C3C2=O)c1 (configuration not stated)	104	
Cc1cc(=O)n2nc(N3CCC(C(=O)Nc4c(F)c(F)c(F)c(F)c4F)CC3)sc2n1		4.15 µM (active)
O=C(NCc1ccco1)/C(=C/c1ccco1)NC(=O)c1ccccc1	-11.6	
CCOC(=O)c1cn(CC)c2cc(F)c(F)cc2c1=O	0.303	
O=C(c1ccc(Br)o1)N1CCN(CCOc2ccccc2)CC1	-12.7	
O=C(O)c1ccccc1C(=O)Nc1nc(-c2ccccc2)cs1	0.357	
CC1CC(=O)Nc2ccccc2N1C(=O)COc1ccc2cc(Br)ccc2c1 (configuration not stated)	-10.8	
Cc1ccccc1N1CC(C(=O)Nc2ccc3c(c2)OCO3)CC1=O (configuration not stated)	11.6	
Cc1ccc([N+](=O)[O-])cc1S(=O)(=O)N1CCCN(C)CC1	13	
O=S(=O)(c1ccccc1)c1nc(-c2ccccc2)oc1NCCCN1CCOCC1		inactive
CCc1c(C)sc(NC(=O)/C=C/c2ccc3c(c2)OCO3)c1C(=O)OC	44.7	
CN(CC(=O)Nc1cccc(F)c1)C(=O)CC1CCCC1	30.9	
COc1ccc(-c2cc(C(=O)n3cnc4ccccc43)c3ccccc3n2)cc1	-15.8	
CCOC(=O)C1CCN(c2ncnc3c2oc2ccc(Br)cc23)CC1		13.1 µM (active)
CCCCOc1ccc(-c2nnc(-c3ccco3)o2)cc1	-0.346	
O=C(C(=O)N1CCc2ccccc2C1)N1CCc2ccccc2C1	89.7	
Cc1nc2c(-c3ccc(F)cc3)c(C)nn2c(C)c1CCC(=O)N1CCN(c2ccccn2)CC1		7.38 µM (active)

Compound	activity change, negative = inhibition [%]	Potency
CCOC(=O)c1ccc(NC(=S)Nc2cc(C)cc(C)n2)cc1	28.8	
Cc1nc2ccccc2c(=O)n1Cc1ccc([N+](=O)[O-])cc1	-2.72	
CCOC(=O)N1CCN(C(=S)Nc2ccc(C)cc2C)CC1	0	
CC(=O)N1CCN(C(=O)c2cc(-c3ccc(C)o3)nc3ccccc23)CC1	0	
CCOC(=O)CNC(=O)CSc1ncccc1-c1nc2ccccc2[nH]1	6.22	
Cc1ccc(C(=O)NC2CCCC(C)C2C)cc1S(=O)(=O)N1CCCCC1 (configuration not stated)		14.7 µM (active)
Clc1c(OCCCn2ccnc2)ccc2ccccc12	203	
COc1ccc(C2C(C(=O)N3CCN(c4ccc(OC)cc4)CC3)c3ccccc3C(=O)N2C)cc1 (configuration not stated)	3.2	
O=C(COC(=O)/C=C/c1ccc2c(c1)OCO2)NC1CCS(=O)(=O)C1 (configuration not stated)	13.5	
O=C(CCC1CCCC1)N=C1SC2CS(=O)(=O)CC2N1Cc1ccccc1 (configuration not stated)	37.1	
COc1ccc(CN2CCN(c3ccccc3F)CC2)c(OC)c1	13.6	
COCCn1c(CN(Cc2ccccc2)Cc2ccccc2)nc2c1c(=O)n(C)c(=O)n2C		2.94 µM (active)
CCCCCc1ccc(-c2cn(Cc3ccc4ccccc4c3)nn2)cc1	-14.2	
Cn1nc(C(F)(F)F)c(-c2ccc(F)cc2)c1NC(=O)CSCC(=O)O	4.49	
Cc1c(CNCCc2ccccc2)c(C(=O)O)c(C)n1-c1ccccc1	0	
COc1ccc(/C=C/C(=O)Nc2ccc(C)cc2)cc1S(=O)(=O)N1CCOCC1		11.7 µM (active)
COc1ccccc1N1CCN(Cc2cc(OC)c3c(c2)OCO3)CC1	-8.21	
COCc1c(C(=O)N/N=C(\C)c2ccncc2)nnn1-c1nonc1N	-3.74	
CC(=O)c1cccc(CN2CCC(CO)(Cc3ccccc3)CC2)c1	-0.673	
CCN1CCC2(CCN(Cc3cn[nH]c3-c3ccc(OC)c(F)c3)C2)C1 (configuration not stated)		10.4 µM (active)
COc1ccc(Nc2nnc(C)c3ccccc23)cc1	2.93	
O=C(c1ccc(Cn2cc([N+](=O)[O-])cn2)o1)N1CCCC1	3.18	
CCOC(=O)CSc1nc2ccc(C)cc2[nH]1		13.1 µM (active)
Cn1cc(CNC(=O)c2ccc(OC3CCN(Cc4ccccn4)CC3)cc2)cn1	3.47	
